About 83,000 compounds went through this panel and 20% of them were active in at least one assay; those are over-represented in the sample as a whole.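 A percent growth of 40 corresponds to 60% growth inhibition; 0 means no net growth; -100 means all cells died. Active threshold: below 10.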 Calls of active or inactive are those of the source.
Experiments:
Assay in all cases: NCI-60 one-dose screen, 48 h (100 = growth as untreated, 0 = no growth, -100 = all killed)
Details in all cases: 10 µM unless noted
[1] = tested on: RPMI-8226 leukemia
[2] = tested on: OVCAR-8 ovarian
[3] = tested on: OVCAR-5 ovarian
[4] = tested on: OVCAR-4 ovarian
[5] = tested on: SK-OV-3 ovarian
[6] = tested on: IGROV1 ovarian
[7] = tested on: OVCAR-3 ovarian
[8] = tested on: HS 578T breast
[9] = tested on: NCI/ADR-RES ovarian
[10] = tested on: T-47D breast
[11] = tested on: BT-549 breast
[12] = tested on: MDA-MB-435 melanoma
[13] = tested on: SW-620 colon
[14] = tested on: MCF7 breast
[15] = tested on: HCT-116 colon
[16] = tested on: KM12 colon
[17] = tested on: HCC-2998 colon

Measured: growth

C=COC(=O)CCCCCCCCC
inactive: [1] 100% | [2] 101% | [3] 111% | [4] 109% | [5] 111% | [6] 97.1% | [7] 120% | [8] 102% | [9] 103% | [10] 110% | [11] 108% | [12] 106% | [13] 99.1% | [14] 101% | [15] 109% | [16] 106%

O=C(Nc1cccc(-n2cc(-c3ccncc3)c(-c3ccc(Cl)c(O)c3)n2)c1)Nc1cc(C(F)(F)F)cc(C(F)(F)F)c1
active: [1] -10.9% | [2] -12.2% | [3] -32.9% | [4] 0.865% | [5] -24.3% | [6] 4.8% | [7] -67.5% | [8] -26% | [9] 4.72% | [11] -35.9% | [12] -31.1% | [13] 3.32% | [15] -59.1% | [17] -56.9% | [16] -50.3%
inactive: [10] 12.1%

COc1ccc(-c2nc3sc(-c4cc(OC)c(OC)c(OC)c4)nn3c2/C=C2/C(=O)Nc3ccc(F)cc32)cc1
active: [3] 3.01% | [4] -32.4% | [5] 6.67% | [6] -39.3% | [7] -60.9% | [10] -24.9% | [12] -28.6% | [13] 0.989% | [17] -55%
inactive: [1] 13.3% | [2] 21.9% | [8] 30.3% | [9] 37.6% | [11] 41.5% | [15] 29.7% | [16] 13.7%

O=c1c2sc3ncccc3c2nnn1-c1ccccc1
inactive: [1] 99% | [2] 104% | [3] 101% | [4] 103% | [5] 105% | [6] 106% | [7] 112% | [8] 108% | [9] 107% | [10] 85.4% | [11] 108% | [12] 101% | [13] 109% | [14] 90.6% | [15] 113% | [16] 106%

COc1ccc(-c2cnoc2-c2ccc(OC)cc2O)cc1
inactive: [1] 49.6% | [2] 51.4% | [3] 64.1% | [4] 75.1% | [5] 30% | [6] 51.6% | [11] 56.5% | [13] 11% | [14] 19.6% | [15] 16.5% | [17] 32% | [16] 19.2%
active: [7] -11.3% | [8] -7.48% | [9] -21% | [12] -29.4%

O=S(=O)(NCCNc1nccc(-c2c(-c3ccc(F)cc3)nc3sccn23)n1)c1ccc(F)cc1
inactive: [1] 74.7% | [2] 68.2% | [3] 102% | [4] 81.4% | [5] 92.7% | [6] 61.8% | [7] 90.1% | [8] 93.8% | [9] 81.2% | [10] 60.1% | [11] 92.2% | [12] 55% | [13] 90.8% | [15] 60.4% | [16] 76.5%

O=C(Nc1cccc(-n2cc(-c3ccncc3)c(-c3ccc(Cl)c(O)c3)n2)c1)Nc1ccc(Cl)c(Cl)c1
active: [1] 7.89% | [7] -4.74% | [12] 9.98% | [14] 5.74% | [16] 8.15%
inactive: [2] 11.7% | [3] 56.4% | [4] 29.4% | [5] 18.7% | [6] 28.7% | [8] 36.1% | [9] 20.9% | [10] 23% | [11] 34.4% | [13] 24.5% | [15] 11.1%

CC(=O)Oc1cccc(S(=O)(=O)n2cc(C(=O)C(=O)Nc3ccncc3)c3ccccc32)c1
inactive: [1] 65.2% | [2] 89.7% | [3] 90.8% | [4] 78% | [5] 92.5% | [6] 84.7% | [7] 101% | [8] 98.5% | [9] 80.2% | [10] 73.6% | [11] 83.8% | [12] 38.5% | [13] 98% | [15] 76.6% | [17] 84.3% | [16] 83.6%

NNc1cccc(/C=C/c2ccccc2)cc1=O
inactive: [1] 29.8% | [2] 57.8% | [3] 82.3% | [4] 45.9% | [5] 76.4% | [6] 33.6% | [7] 54.6% | [8] 78.5% | [9] 59.6% | [11] 69.1% | [12] 73.2% | [13] 54.7% | [14] 36.1% | [15] 33.8% | [17] 70.2% | [16] 59%

From PubChem BioAssay (NCI)
